From the supplement of paper PMC10849652
Of roughly 8,800 targets only a part is listed; those with a hit were picked by preference. About 0.5% of all pairs of compound and target were hits. Unmarked numbers belong to inactive results.

Key:
Assay in all cases: log2 fold change, soluble protein after heating vs DMSO (PISA); higher = thermal stabilisation; K562 lysate, 10 uM; active = over 0.2 and 3.5 SD of the protein, either way, in both replicates (recomputed)
alvocidib = compound: CN1CC[C@H](c2c(O)cc(O)c3c(=O)cc(-c4ccccc4Cl)oc23)[C@H](O)C1 [alvocidib]
Method in brief: (§1)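 Thermal stability, expressed as log-two fold change relative to solvent controls, is given from duplicates. Crude K562 extract in PBS pH 7.4 with 1 mM MgCl2, at 1 mg/mL protein, was treated with 10 μM compound for 30 min and heated in aliquots for 3 min across 48°C-58°C. After pooling, adjustment to 0.5% NP-40 at 4°C and centrifugation at 21,000xg for 90 min, supernatant protein was measured by TMTpro 16plex LC-MS/MS with channel sums equalised.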

Tubastatin A = compound: CN1CCc2c(c3ccccc3n2Cc2ccc(C(=O)NO)cc2)C1 [Tubastatin A]
Method in brief: as §1

[1] = compound: CNC(=O)C1=CC=CC=C1NC2=NC(=NC=C2Cl)NC3=C(C=C(C=C3)N4CCOCC4)OC
Method in brief: as §1

defactinib = compound: CNC(=O)c1ccc(Nc2ncc(C(F)(F)F)c(NCc3nccnc3N(C)S(C)(=O)=O)n2)cc1 [defactinib]
Method in brief: as §1

[2] = compound: CNc1nc(-c2ccc3c(N)n[nH]c3c2)cc(N2C[C@@H](C(=O)NC3CCCCC3)CC[C@H]2C)n1
Method in brief: as §1

encorafenib = compound: COC(=O)N[C@@H](C)CNc1nccc(-c2cn(C(C)C)nc2-c2cc(Cl)cc(NS(C)(=O)=O)c2F)n1 [encorafenib]
Method in brief: as §1

[3] = compound: COC(=O)[C@H](CCSC)NC(=O)C1=C(C=C(C=C1)NC[C@H](CS)N)C2=CC=CC=C2
Method in brief: as §1

alisertib = compound: COc1cc(Nc2ncc3c(n2)-c2ccc(Cl)cc2C(c2c(F)cccc2OC)=NC3)ccc1C(=O)O [alisertib]
Method in brief: as §1

[4] = compound: COc1cc2nc(-c3cc(F)ccc3O)nc(N[C@@H]3CNC[C@H]3C(C)(C)O)c2cc1OC
Method in brief: as §1

gefitinib = compound: COc1cc2ncnc(Nc3ccc(F)c(Cl)c3)c2cc1OCCCN1CCOCC1 [gefitinib]
Method in brief: as §1

UniProt Q86VV8, sequence (Q86VV8 whole entry, looked up): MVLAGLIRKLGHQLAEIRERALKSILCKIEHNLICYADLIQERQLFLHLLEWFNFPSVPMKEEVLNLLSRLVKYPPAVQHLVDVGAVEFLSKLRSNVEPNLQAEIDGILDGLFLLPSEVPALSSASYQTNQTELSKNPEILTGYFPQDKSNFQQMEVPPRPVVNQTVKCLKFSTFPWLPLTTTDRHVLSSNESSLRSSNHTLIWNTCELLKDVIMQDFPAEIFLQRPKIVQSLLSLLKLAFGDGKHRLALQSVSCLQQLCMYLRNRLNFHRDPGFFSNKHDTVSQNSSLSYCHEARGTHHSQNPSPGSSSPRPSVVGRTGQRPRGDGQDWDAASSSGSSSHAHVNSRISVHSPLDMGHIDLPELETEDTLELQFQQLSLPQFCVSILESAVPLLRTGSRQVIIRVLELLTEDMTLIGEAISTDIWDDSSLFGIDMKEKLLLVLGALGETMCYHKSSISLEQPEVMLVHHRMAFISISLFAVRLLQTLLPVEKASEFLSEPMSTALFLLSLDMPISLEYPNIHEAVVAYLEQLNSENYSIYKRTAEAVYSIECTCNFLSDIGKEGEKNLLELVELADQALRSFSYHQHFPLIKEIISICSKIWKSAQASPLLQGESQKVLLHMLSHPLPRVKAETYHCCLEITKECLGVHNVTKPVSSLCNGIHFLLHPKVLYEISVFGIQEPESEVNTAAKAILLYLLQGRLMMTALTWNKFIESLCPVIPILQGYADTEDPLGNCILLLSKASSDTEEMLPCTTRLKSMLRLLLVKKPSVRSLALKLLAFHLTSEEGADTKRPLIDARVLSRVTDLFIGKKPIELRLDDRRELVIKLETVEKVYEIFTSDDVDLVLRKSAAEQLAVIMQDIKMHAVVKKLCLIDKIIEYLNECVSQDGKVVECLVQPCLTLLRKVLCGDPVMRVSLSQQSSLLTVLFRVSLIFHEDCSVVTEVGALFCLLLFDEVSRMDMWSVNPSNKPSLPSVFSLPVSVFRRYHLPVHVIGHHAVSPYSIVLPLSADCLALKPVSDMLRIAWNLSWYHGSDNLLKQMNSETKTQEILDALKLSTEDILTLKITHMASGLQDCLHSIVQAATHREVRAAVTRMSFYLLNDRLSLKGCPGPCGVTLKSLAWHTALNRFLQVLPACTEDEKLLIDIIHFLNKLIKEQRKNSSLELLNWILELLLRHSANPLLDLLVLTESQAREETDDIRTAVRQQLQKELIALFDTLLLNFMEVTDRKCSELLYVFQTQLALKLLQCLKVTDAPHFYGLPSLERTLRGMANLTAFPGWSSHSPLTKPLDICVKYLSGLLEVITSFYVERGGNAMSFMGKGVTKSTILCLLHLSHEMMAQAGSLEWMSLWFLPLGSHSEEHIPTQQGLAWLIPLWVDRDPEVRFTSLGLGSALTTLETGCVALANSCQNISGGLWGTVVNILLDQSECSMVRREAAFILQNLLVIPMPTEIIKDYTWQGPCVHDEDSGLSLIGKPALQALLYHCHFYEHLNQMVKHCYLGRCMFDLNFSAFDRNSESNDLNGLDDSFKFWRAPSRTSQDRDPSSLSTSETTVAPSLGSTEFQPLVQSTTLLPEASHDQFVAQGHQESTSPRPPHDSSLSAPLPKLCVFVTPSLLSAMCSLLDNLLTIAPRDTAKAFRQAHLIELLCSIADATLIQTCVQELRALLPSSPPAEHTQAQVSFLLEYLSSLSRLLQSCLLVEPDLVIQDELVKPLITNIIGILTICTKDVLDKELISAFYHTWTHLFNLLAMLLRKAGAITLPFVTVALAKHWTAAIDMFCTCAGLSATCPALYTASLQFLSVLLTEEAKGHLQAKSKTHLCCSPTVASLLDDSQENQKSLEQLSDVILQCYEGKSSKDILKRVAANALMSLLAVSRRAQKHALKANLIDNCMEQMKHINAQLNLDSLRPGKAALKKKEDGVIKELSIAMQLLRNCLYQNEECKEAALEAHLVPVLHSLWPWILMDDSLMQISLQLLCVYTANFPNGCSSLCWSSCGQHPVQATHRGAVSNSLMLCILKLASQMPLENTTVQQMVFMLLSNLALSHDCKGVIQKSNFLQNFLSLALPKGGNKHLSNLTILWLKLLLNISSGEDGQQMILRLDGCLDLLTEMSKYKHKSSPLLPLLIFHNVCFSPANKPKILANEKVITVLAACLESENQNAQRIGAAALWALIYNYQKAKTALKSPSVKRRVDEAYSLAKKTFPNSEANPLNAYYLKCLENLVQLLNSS
UniProt P53805, sequence (P53805 whole entry, looked up): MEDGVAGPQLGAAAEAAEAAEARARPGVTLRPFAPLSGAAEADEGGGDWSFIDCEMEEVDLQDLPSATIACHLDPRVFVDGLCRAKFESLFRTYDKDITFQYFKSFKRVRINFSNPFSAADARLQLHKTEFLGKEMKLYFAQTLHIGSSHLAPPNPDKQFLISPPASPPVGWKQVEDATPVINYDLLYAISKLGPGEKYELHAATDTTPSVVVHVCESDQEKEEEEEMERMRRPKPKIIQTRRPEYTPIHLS
UniProt Q9BVS4, sequence (Q9BVS4 whole entry, looked up): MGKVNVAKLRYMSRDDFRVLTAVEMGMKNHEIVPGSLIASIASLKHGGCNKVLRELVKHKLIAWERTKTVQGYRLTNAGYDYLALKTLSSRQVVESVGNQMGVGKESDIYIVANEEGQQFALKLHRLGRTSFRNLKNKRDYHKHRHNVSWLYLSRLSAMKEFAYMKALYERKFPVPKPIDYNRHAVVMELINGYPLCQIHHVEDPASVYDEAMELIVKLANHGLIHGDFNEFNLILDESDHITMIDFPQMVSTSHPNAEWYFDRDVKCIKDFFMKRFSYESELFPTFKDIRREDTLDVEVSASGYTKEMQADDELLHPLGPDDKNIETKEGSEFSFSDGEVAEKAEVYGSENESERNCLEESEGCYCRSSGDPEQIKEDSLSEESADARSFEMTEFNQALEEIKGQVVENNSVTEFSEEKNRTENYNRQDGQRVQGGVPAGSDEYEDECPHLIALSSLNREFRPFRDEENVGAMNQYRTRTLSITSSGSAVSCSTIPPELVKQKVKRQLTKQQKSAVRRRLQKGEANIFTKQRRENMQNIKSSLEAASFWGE
UniProt Q7L0Q8, sequence (Q7L0Q8 whole entry, looked up): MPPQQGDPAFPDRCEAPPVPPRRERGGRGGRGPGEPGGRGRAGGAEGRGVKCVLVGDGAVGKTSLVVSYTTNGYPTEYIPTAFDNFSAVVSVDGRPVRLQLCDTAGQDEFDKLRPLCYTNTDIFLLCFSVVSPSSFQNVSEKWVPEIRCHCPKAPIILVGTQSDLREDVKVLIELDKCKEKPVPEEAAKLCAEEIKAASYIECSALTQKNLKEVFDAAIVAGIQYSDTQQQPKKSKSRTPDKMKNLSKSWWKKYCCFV
UniProt Q5XPI4, sequence (Q5XPI4 whole entry, looked up): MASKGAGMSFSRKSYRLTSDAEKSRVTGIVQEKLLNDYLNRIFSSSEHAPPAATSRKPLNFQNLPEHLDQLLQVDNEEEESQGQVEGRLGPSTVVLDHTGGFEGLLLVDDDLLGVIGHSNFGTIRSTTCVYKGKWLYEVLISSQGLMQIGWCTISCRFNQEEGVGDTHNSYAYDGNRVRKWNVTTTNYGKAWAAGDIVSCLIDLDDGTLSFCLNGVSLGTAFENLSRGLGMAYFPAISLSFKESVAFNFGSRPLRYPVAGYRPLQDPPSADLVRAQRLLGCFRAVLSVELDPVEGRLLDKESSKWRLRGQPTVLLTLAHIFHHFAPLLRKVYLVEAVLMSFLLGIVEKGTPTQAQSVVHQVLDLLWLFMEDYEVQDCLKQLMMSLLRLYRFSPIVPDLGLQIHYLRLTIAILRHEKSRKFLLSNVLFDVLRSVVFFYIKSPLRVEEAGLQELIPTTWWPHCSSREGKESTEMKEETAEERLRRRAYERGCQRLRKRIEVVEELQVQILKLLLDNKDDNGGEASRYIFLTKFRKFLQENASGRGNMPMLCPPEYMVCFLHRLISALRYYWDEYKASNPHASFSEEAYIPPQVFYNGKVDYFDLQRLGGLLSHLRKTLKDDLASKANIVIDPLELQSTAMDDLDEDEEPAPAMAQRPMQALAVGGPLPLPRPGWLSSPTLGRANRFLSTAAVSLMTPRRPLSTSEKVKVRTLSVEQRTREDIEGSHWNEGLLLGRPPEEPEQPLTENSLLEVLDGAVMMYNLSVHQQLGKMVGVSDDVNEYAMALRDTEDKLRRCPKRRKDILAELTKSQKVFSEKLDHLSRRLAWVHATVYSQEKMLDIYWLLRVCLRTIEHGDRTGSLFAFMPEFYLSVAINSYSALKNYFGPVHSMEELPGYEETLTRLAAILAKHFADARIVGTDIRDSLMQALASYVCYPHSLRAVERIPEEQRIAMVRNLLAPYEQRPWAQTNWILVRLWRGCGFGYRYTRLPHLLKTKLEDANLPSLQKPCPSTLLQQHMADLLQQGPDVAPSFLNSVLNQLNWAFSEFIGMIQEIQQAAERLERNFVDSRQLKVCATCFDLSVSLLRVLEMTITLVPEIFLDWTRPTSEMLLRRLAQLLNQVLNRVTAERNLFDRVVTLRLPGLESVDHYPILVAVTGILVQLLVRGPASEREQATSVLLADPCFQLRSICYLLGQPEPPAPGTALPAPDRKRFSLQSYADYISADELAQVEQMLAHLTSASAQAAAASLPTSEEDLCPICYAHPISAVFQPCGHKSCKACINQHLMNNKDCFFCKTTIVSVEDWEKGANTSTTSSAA
UniProt P61586, sequence (P61586 whole entry, looked up): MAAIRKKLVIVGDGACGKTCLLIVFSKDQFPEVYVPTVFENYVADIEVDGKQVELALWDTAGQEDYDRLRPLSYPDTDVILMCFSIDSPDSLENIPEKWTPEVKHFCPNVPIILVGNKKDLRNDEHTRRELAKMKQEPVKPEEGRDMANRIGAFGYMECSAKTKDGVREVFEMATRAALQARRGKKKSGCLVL
UniProt P51159, sequence (P51159 whole entry, looked up): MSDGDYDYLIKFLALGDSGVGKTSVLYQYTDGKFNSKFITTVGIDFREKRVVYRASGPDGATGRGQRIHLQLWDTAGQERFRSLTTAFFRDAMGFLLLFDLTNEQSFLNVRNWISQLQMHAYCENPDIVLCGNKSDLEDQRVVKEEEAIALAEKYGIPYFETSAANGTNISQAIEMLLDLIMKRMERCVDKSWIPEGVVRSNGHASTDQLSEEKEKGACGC

Target	log2 fold change (alvocidib)	log2 fold change (Tubastatin A)	log2 fold change [1]	log2 fold change (defactinib)	log2 fold change [2]	log2 fold change (encorafenib)	log2 fold change [3]	log2 fold change (alisertib)	log2 fold change [4]	log2 fold change (gefitinib)
RRM1 (UniProt P23921)	-0.004	-0.098	-0.007	0.022	-0.03	0.005	0.098	0.007	0.007	-0.006
RNF123 (UniProt Q5XPI4)	0.011	-0.047	-0.002	-0.027	0.017	0.044	-0.062	-0.004	0.017	0.011
RPS29 (UniProt P62273)	0.23	-0.052	-0.029	-0.027	0.081	-0.062	0.151	-0.278	0.032	-0.138
QTRT2 isoform 4 (UniProt Q9H974)	-0.105	0.003	0.018	-0.014	0	-0.018	-0.044	0.016	0.008	0.031
RCAN1 (UniProt P53805)	-0.003	-0.118	0.052	0.006	0.079	0.065	0.035	-0.02	0.019	-0.038
RAP1B (UniProt P61224)	0.039	0.05	0.005	0.02	0.025	0.011	-0.034	0.015	0.057	-0.054
SASS6 (UniProt Q6UVJ0)	0.051	-0.104	0.018	0.03	-0.002	0.053	0.085	-0.019	0.005	0.001
RAB3IL1 (UniProt E9PK89)	-0.008	-0.025	0.023	0.123	0.005	0.047	0.024	0.032	-0.07	0
SCAF1 (UniProt Q9H7N4)	0.054	0.034	-0.051	0.046	0.051	-0.028	-0.066	0.128	-0.02	0.129
RAD51C (UniProt O43502)	0.061	-0.081	0.002	0.035	0.072	-0.058	0.004	-0.005	0.047	-0.016
RABL3 (UniProt Q5HYI8)	-0.023	-0.193	0.154	0	-0.021	0.02	-0.01	-0.036	-0.038	0.005
RALGAPA1 isoform 6 (UniProt Q6GYQ0)	-0.102	0.033	0.007	0.069	0.003	0.016	0.094	-0.029	0.047	0.056
RTN4IP1 (UniProt Q8WWV3)	0.042	-0.079	0.036	-0.014	0	-0.021	0.003	-0.111	0.019	0.196
RDX (UniProt P35241)	0.116	0.042	-0.002	-0.009	0.034	-0.047	-0.033	-0.018	0	0.013
RMC1 (UniProt Q96DM3)	-0.041	-0.019	0.019	0.049	-0.019	0.012	-0.023	0	-0.001	0.005
RHOU (UniProt Q7L0Q8)	0.007	0.005	-0.036	-0.073	-0.17	-0.088	0.164	-0.014	0.024	-0.017
RIOK2 (UniProt Q9BVS4)	-0.021	-0.098	0.438 (active)	0.105	0.127	-0.025	0.029	-0.005	-0.051	-0.011
RNASEH1 (UniProt O60930)	0.024									
SESN2 (UniProt P58004)	0.028	-0.093	-0.028	0.039	0.033	0.038	-0.001	-0.026	-0.045	-0.034
RTTN (UniProt Q86VV8)	0.088	-0.242	0.082	0.401	0.018	0.069	-0.085	-0.002	-0.301	0.049
RAB27A (UniProt P51159)	0.087	-0.083	0.047	-0.001	-0.131	0.027	0.016	-0.004	0.041	0.068
RIOK1 (UniProt Q9BRS2)	0	0.005	0.008	-0.009	0.413 (active)	0.006	-0.006	0.01	0.168	-0.019
RNF213, A0A0A0MTC1	-0.003	-0.081	0.023	-0.02	-0.04	0.054	-0.061	0.013	0.012	-0.012
RBM22 (UniProt Q9NW64)	0.022	0.019	0.009	0.001	0.179	0.05	-0.11	0.002	0.026	0.031
S100A11 (UniProt P31949)	0.085	0.075	0.029	0.059	-0.011	-0.021	0.007	0.024	-0.01	-0.089
RAB6D (UniProt Q53S08)	-0.029	0.078	0.024	0.077	0.087	0.023	-0.034	-0.149	0.062	0.027
RDH11 (UniProt Q8TC12)	-0.071	0.031	0.011	0	0.1	0.092	0.149	-0.009	0.082	-0.019
RHOA (UniProt P61586)	0.093	-0.078	0.087	-0.029	-0.003	-0.042	-0.046	0.072	0.029	0.078
